Assay results as given in PubChem BioAssay AID1159580 (chemical genetic matrix, 2015).
Where “and” joins values, the source holds several entries; their conditions need not be identical. Identical values can stand only once. Among all 5,500 compounds or so, about 2,000 (36%) were called active. Roughly 18% stayed inconclusive and do not appear here. Cut-off read from the data, not from the text of the source: active = normalized growth mostly below about 0.91 (no sharp cut-off); inconclusive = no clear call, values can overlap the other calls; inactive = mostly above about 0.92. Some of the results follow.

Experiment: chemical genetic growth profiling, strain panel (AID 1159580);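 note: tested at 20 µM; growth read once vehicle control cultures reached saturation at 30 °C; 1 = growth at the plate median or of vehicle wells; lower values mean less growth of the strain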
Conditions: S. cerevisiae deletion strains, growth OD

Measured: normalized growth

C[N+]12CCC(CC1)C(OC(=O)C(O)(c1ccccc1)c1ccccc1)C2 (configuration not stated)
inactive: locus YAL013W, strain DEP1, hits give low values 0.995 | locus YAL021C, strain ccr4, hits give low values 0.983 | locus YAL026C, strain drs2, hits give low values 1.01 | locus YAL030W, strain snc1, hits give low values 0.985 | locus YBL061C, strain skt5, hits give low values 0.968 | locus YBR009C, strain hhf1, hits give low values 0.989 | locus YBR021W, strain FUR4, hits give low values 0.99 | locus YBR023C, strain chs3, hits give low values 0.987 | locus YBR171W, strain sec66, hits give low values 0.957 | locus YBR229C, strain ROT2, hits give low values 0.989 | locus YBR231C, strain swc5, hits give low values 0.995 | locus YBR279W, strain paf1, hits give low values 0.985 | locus YCL011C, strain gbp2, hits give low values 0.951 | locus YCL016C, strain dcc1, hits give low values 0.956 | locus YCL029C, strain bik1, hits give low values 0.956 | locus YCL061C, strain MRC1, hits give low values 0.992 | locus YCL069W, strain vba3, hits give low values 0.998 | locus YCR088W, strain abp1, hits give low values 0.984 | locus YDL005C, strain med2, hits give low values 0.974 | locus YDL035C, strain GPR1, hits give low values 1.03 | locus YDL040C, strain nat1, hits give low values 0.993 | locus YDL074C, strain BRE1, hits give low values 0.975 | locus YDL101C, strain DUN1, hits give low values 0.975 | locus YDL134C, strain PPH21, hits give low values 0.981 | locus YDL185W, strain tfp1, hits give low values 0.974 | locus YDL192W, strain arf1, hits give low values 0.992 | locus YDR001C, strain nth1, hits give low values 0.978 | locus YDR069C, strain doa4, hits give low values 0.982 | locus YDR101C, strain arx1, hits give low values 0.971 | locus YDR137W, strain rgp1, hits give low values 0.975 | locus YDR150W, strain NUM1, hits give low values 0.996 | locus YDR159W, strain sac3, hits give low values 1.01 | locus YDR162C, strain NBP2, hits give low values 1 | locus YDR195W, strain ref2 0.983 | locus YDR297W, strain sur2, hits give low values 0.976 | locus YDR318W, strain mcm21, hits give low values 0.975 | locus YDR334W, strain swr1, hits give low values 0.938 | locus YDR335W, strain msn5, hits give low values 0.971 | locus YDR388W, hits give low values 0.984 | locus YDR392W, strain spt3, hits give low values 0.922 | locus YDR502C, strain sam2, hits give low values 0.987 | locus YEL003W, strain gim4, hits give low values 0.987 | locus YEL037C, strain rad23, hits give low values 0.988 | locus YEL061C, strain CIN8 (second series), hits give low values 0.987 | locus YEL061C, strain CIN8, hits give low values 0.993 | locus YER015W, strain faa2, hits give low values 0.987 | locus YER016W, strain bim1, hits give low values 0.989 | locus YER110C, hits give low values 0.975 | locus YER111C, strain swi4, hits give low values 0.987 | locus YER155C, strain BEM2 (second series), hits give low values 1.01 | locus YER155C, strain BEM2, hits give low values 0.983 | locus YER167W, strain BCK2, hits give low values 0.992 | locus YFR010W, strain ubp6, hits give low values 0.981 | locus YGL078C, strain dbp3, hits give low values 0.992 | locus YGL086W, strain mad1, hits give low values 1 | locus YGL167C, strain pmr1, hits give low values 0.976 | locus YGL173C, strain kem1, hits give low values 0.974 | locus YGL227W, strain vid30, hits give low values 0.979 | locus YGL240W, strain doc1, hits give low values 0.981 | locus YGL248W, strain PDE1, hits give low values 0.99 | locus YGL253W, strain hxk2, hits give low values 0.966 | locus YGR078C, strain PAC10, hits give low values 0.983 | locus YGR135W, strain pre9, hits give low values 0.971 | locus YGR229C, strain SMI1, hits give low values 1 | locus YGR252W, strain gcn5, hits give low values 1.09 | locus YHR013C, strain ard1, hits give low values 0.962 | locus YHR027C, strain rpn1, hits give low values 0.974 | locus YHR030C, strain SLT2, hits give low values 0.988 and 0.977 | locus YHR079C, strain IRE1 (second series), hits give low values 0.97 | locus YHR079C, strain IRE1, hits give low values 1 | locus YHR094C, strain hxt1, hits give low values 0.982 | locus YHR129C, strain ARP1, hits give low values 0.99 | locus YHR142W, strain chs7, hits give low values 0.944 | locus YHR200W, strain rpn10, hits give low values 0.979 | locus YIL066C, strain RNR3, hits give low values 0.983 | locus YIL073C, strain SPO22, hits give low values 0.972 | locus YIL125W, strain kgd1, hits give low values 0.994 | locus YIR030C, strain dcg1, hits give low values 0.971 | locus YJL092W, strain hpr5, hits give low values 0.985 | locus YJL095W, strain BCK1 (second series), hits give low values 0.981 | locus YJL095W, strain BCK1, hits give low values 0.967 and 0.963 | locus YJL115W, strain asf1, hits give low values 0.968 | locus YJL129C, strain trk1, hits give low values 0.974 | locus YJL134W, strain LCB3, hits give low values 0.994 | locus YJL154C, strain vps35, hits give low values 0.98 | locus YJL164C, strain tpk1, hits give low values 0.979 | locus YJL166W, strain qcr8, hits give low values 0.95 | locus YJL168C, strain set2, hits give low values 0.984 | locus YJL187C, strain SWE1 (second series), hits give low values 0.974 | locus YJL187C, strain SWE1, hits give low values 0.988 | locus YJR043C, strain POL32, hits give low values 0.99 | locus YJR066W, strain TOR1, hits give low values 0.987
